For 31 compounds, inhibition results are on record in PubChem BioAssay AID651739 (Broad Institute, 2012).

The inhibition is the change of the read-out against control, counted positive when it falls.

Among all 5,600 compounds or so, about 4,100 (73%) were called active. Roughly 4% stayed inconclusive and do not appear here.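 How the source made its calls: active means mean replicate inhibition above about 95% and at least 55% of replicates individually reaching it (limit read from the data); inconclusive means only one of the two criteria is met; inactive means neither criterion is met.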 The set was probably picked from earlier hits. Only a sample is shown.

The assay can be described thus: T. cruzi intracellular proliferation inhibitors, confirmation, cell-based, NIH3T3 host, beta-gal parasite, luminescence, cherry-pick (AID 651739). Particulars: T. cruzi beta-gal in NIH3T3, GalScreen luminescence, 90 h; at 8.35 µM; hits give high values.
`O=C(NCc1ccccn1)[C@@H]1[C@@H](CO)[C@@H]2Cn3c(ccc(/C=C/c4ccccc4)c3=O)[C@H]1N2CC1CC1`: the inhibition is 66.3% (inactive).

For `C[C@@H]1CN([C@@H](C)CO)C(=O)c2cc(NC(=O)Nc3cccc4ccccc34)ccc2O[C@H]1CN(C)Cc1ccc(Oc2ccccc2)cc1`, the inhibition was 103% (active).

Turning to `Cc1ccc(S(=O)(=O)N(C)C[C@@H]2Oc3ncc(-c4cc5ccccc5o4)cc3C(=O)N([C@H](C)CO)C[C@@H]2C)cc1`, the inhibition was 105% (active).

Regarding `C[C@H](CO)N1C[C@H](C)[C@H](CN(C)C(=O)Nc2cccc3ccccc23)Oc2ncc(C#Cc3ccccc3)cc2C1=O`, the inhibition is 99.9% (active).

`O=C(Nc1ccc(-c2ccccc2)cc1)[C@H]1[C@H](CO)[C@H]2Cn3c(cccc3=O)[C@H]2N1CC1CC1`: the inhibition is 101% (active). Take `C[C@H](CO)N1C[C@H](C)[C@H](CN(C)Cc2ccc(C(F)(F)F)cc2)Oc2ccc(NS(=O)(=O)c3ccc(Cl)cc3)cc2C1=O`: the inhibition was 106% (active). Take `C[C@@H]1CN([C@@H](C)CO)S(=O)(=O)c2ccc(C#Cc3ccccc3)cc2O[C@@H]1CN(C)C(=O)Nc1ccccc1`: the inhibition was 103% (active). Regarding `C[C@H](CO)N1C[C@H](C)[C@H](CN(C)Cc2ccncc2)Oc2cc(-c3ccncc3)ccc2S1(=O)=O`, the inhibition was 92.9% (inactive). With `O=C(c1ccccn1)N1CC[C@@H]2[C@H]1c1cc(-c3ccccc3)ccc1N[C@@H]2CO`, the inhibition is 107% (active). Turning to `COc1ccccc1C#Cc1ccc([C@@H]2[C@H](CO)N3CCCCN(C(=O)C4CC4)C[C@@H]23)cc1`, the inhibition was 103% (active). Turning to `C[C@@H]1CCCCO[C@H](CN(C)S(=O)(=O)c2cccs2)[C@H](C)CN([C@H](C)CO)C(=O)c2cc(NS(=O)(=O)c3ccc(F)cc3)ccc2O1`, the inhibition was 109% (active). As for `O=C(Nc1cc(F)ccc1F)N1CCCCN2[C@H](CO)[C@@H](c3ccc(-c4cncnc4)cc3)[C@H]2C1`, the inhibition was 55.4% (inactive).

On to `C[C@@H]1CN([C@H](C)CO)S(=O)(=O)c2ccc(C#CC3CCCC3)cc2O[C@@H]1CN(C)C(=O)Cc1ccncc1`, for which the inhibition was 92.6% (inactive). For the compound `C[C@@H]1CN([C@H](C)CO)C(=O)c2cc(C#Cc3ccccn3)cnc2O[C@H]1CN(C)Cc1ccccc1`, the inhibition was 102% (active).

As for `C[C@@H]1CN([C@H](C)CO)S(=O)(=O)c2ccc(C#CCC3CCCC3)cc2O[C@H]1CN(C)C(=O)CC1CC1`, the inhibition is 97.4% (active).

Regarding `C[C@@H]1CN([C@@H](C)CO)C(=O)c2cc(NC(=O)Cc3ccccc3)ccc2O[C@@H]1CN(C)Cc1ccc(Oc2ccccc2)cc1`, the inhibition was 99.9% (active). `Cc1cc(C(=O)Nc2cccc3c2O[C@@H](CN(C)Cc2ccc(C(=O)Nc4ccccc4N)cc2)[C@H](C)CN([C@@H](C)CO)C3=O)n(C)n1`: the inhibition is 105% (active). Consider `C[C@@H]1CN([C@@H](C)CO)S(=O)(=O)c2ccc(C#Cc3ccc(F)cc3)cc2O[C@H]1CN(C)C(=O)NC1CCCC1`, for which the inhibition is 105% (active). Then `C[C@H](CO)N1C[C@H](C)[C@@H](CN(C)S(=O)(=O)c2ccc(F)cc2)Oc2cc(C3=CCCC3)ccc2S1(=O)=O`, with 94.1% (inactive). Regarding `O=C(c1cccnc1)N1CCCCN2[C@@H](CO)[C@H](c3ccc(C#Cc4ccccc4)cc3)[C@@H]2C1`, the inhibition is 112% (active). For `O=C(Nc1ccccc1F)N1CCCCN2[C@H](CO)[C@@H](c3ccc(-c4cccnc4)cc3)[C@H]2C1`, the inhibition was 61.1% (inactive).

On to `O=C(CN1CCOCC1)N1CCCCN2[C@@H](CO)[C@H](c3ccc(/C=C/c4ccccc4)cc3)[C@@H]2C1`, for which the inhibition was 99.6% (active).

Consider `C[C@H]1CCCCO[C@H](CN(C)Cc2ccccc2)[C@@H](C)CN([C@@H](C)CO)C(=O)c2cc(NC(=O)NC3CCCCC3)ccc2O1`, for which the inhibition is 111% (active). In the case of `O=C(C[C@H]1CC[C@@H]2[C@H](COC[C@H](O)CN2Cc2ccc(Oc3ccccc3)cc2)O1)N1CCN(c2ccccc2)CC1` it was 101% (active).

With `C[C@@H]1CN([C@@H](C)CO)S(=O)(=O)c2ccc(-c3cccc(F)c3)cc2O[C@@H]1CN(C)S(=O)(=O)c1ccccc1`, the inhibition is 104% (active). For `C[C@@H]1CN([C@H](C)CO)C(=O)Cc2cc(NC(=O)c3ccncc3)ccc2O[C@H]1CN(C)Cc1ccc(-c2ccccc2)cc1`, the inhibition is 109% (active). In the case of `CCC(=O)N(C)C[C@@H]1Oc2cc(C#CCN(C)C)ccc2S(=O)(=O)N([C@H](C)CO)C[C@H]1C` it was 98.5% (active). Consider `C[C@@H]1CN([C@@H](C)CO)S(=O)(=O)c2ccc(/C=C/c3ccccc3)cc2O[C@H]1CN(C)Cc1ccccc1`, for which the inhibition was 98.5% (active). With `CCc1cnc(N2[C@H](C#N)[C@H](c3ccc(C4=CCCC4)cc3)[C@@H]2CO)s1`, the inhibition was 106% (active). For the compound `C[C@H]1CN([C@@H](C)CO)C(=O)Cc2cc(NC(=O)Cc3cn(C)c4ccccc34)ccc2O[C@@H]1CN(C)Cc1ccccc1`, the inhibition was 77.4% (inactive).

Consider `C[C@@H]1CCCCO[C@H](CN(C)Cc2ccc(C(F)(F)F)cc2)[C@H](C)CN([C@H](C)CO)C(=O)c2cc(NC(=O)Nc3ccc(F)cc3)ccc2O1`, for which the inhibition is 96.3% (active).
